Hits are enriched below; roughly 0.25% of the tested compounds scored in any of these assays.
Tb PGK inh: inhibitors of T. brucei phosphoglycerate kinase; P07378; PGK/GAPDH coupled, Kinase-Glo luminescence, 60 min; Potency, µM (top dose mostly 57.5 µM), inactives show top-dose activity change, negative = inhibition, actives largely listed as inhibitors; hit rate 0.043% among 380,000; AID 602233; also: % is scaled to controls: 0 for no effect and ±100 for the full control effect; nearly all actives have a fitted effect of over 60% in size
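Luminescent ATP detection (Kinase-Glo Plus) follows a 60-minute room-temperature incubation, with wells lacking PGK as controls. Buffer: 100 mM TEA (pH 7.6), 5 mM MgCl2, 0.01% Tween-20. Coupling enzyme GAPDH (100 nM final) supplies unstable 1,3-BPG in-well.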
Tb PFK inh-1: T. brucei PFK enzyme inhibition; O15648; T. brucei PFK, ADP-Glo luminescence; Potency, µM (highest dose often 57.5 µM), without a hit: at the top dose activity, negative = inhibition, actives largely listed as inhibitors; hit rate 0.17% among 330,000; AID 485367;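 also: 0% = uninhibited 1x PFK enzyme wells and -100% = no-enzyme wells; nearly all actives have a fitted effect of over 60% in size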
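ADP-Glo luminescence quantified ADP after 45 min at room temperature, with 1.25 nM T. brucei PFK, 0.1 mM ATP and 0.5 mM fructose-6-phosphate in pH 8.0 TEA buffer. qHTS titrations up to 57 µM; curves classified by quality.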
RGS4 inh: blocks human RGS4-accelerated GTP hydrolysis. P49798. Transcreener GDP fluorescence polarization, RGS4-accelerated GTP hydrolysis. Potency, µM (highest dose often 114 µM), inactives show at the highest dose activity change, negative = inhibition, usual class: inhibitors. hit rate 0.039% among 390,000. AID 504845; also: % is scaled to controls: 0 for no effect and ±100 for the full control effect; nearly all actives have a fitted effect of over 75% in size
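MLSMR compounds (23 nl, pin-transferred) preincubated 10 min at room temperature with a 500nM (2x) first reagent, then RGS4 at 900nM (2x) plus Transcreener GDP mix added; fluorescence polarization (620/688 nm) read before and after 90 min at 30 °C.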
USP2a inh: blocks human ubiquitin-specific protease USP2a; O75604; USP2 core, Ub-CHOP2 coupled fluorogenic reporter, 485/531; Potency, µM (doses to about 38.3 µM), without a hit: top-dose activity change, negative = inhibition, hits mostly inhibitors; hit rate 0.01% among 330,000; AID 463254;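 also: plate controls were DMSO wells for no effect and full inhibition by NEM control for full effect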
Target sequence (O75604 whole entry, looked up): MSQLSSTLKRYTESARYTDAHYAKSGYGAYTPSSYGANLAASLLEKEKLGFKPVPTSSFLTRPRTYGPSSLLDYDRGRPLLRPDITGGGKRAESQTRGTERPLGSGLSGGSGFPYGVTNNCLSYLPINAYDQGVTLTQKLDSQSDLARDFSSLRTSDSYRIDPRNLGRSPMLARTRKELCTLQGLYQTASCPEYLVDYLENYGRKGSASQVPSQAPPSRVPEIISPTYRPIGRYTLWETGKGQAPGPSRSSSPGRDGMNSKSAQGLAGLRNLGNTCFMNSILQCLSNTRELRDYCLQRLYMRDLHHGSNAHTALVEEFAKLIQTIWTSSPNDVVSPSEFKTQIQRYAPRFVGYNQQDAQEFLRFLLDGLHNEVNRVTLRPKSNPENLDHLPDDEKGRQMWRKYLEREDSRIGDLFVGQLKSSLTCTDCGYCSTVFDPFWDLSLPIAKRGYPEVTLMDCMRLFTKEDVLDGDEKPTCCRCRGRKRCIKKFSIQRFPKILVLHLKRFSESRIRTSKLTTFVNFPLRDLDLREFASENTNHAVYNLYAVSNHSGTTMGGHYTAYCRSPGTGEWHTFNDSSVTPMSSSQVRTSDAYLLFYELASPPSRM
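Deubiquitinase activity read as fluorescence (485/531 nm) after Ub-CHOP2 cleavage activates the enterokinase reporter on its substrate; USP2 core 10nM, Ub-CHOP2 and substrate 25nM each, 30min compound preincubation then 60min RT; data normalized to NEM, curves fitted.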
BCR signal inh: inhibitors of chronic active B-cell receptor signaling; ABC-DLBCL IkBa-CBG/CBR reporter, luminescence ratio, 4 h; Potency, µM (series often up to 46.1 µM), without a hit: at the highest dose activity change, negative = inhibition, hits mostly inhibitors; hit rate 0.05% among 340,000; active = well fitted inhibition curve with a large enough effect in the signal ratio, with a control signal flat, not every such curve was filed as active; inconclusive = small, poorly fitted or top-dose-only effect, or effect the other way, or a change in a side signal; the % refers to the signal ratio;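 also: plate controls were basal doxycycline-induced cells for no effect and cells given 10 µM MG132 for full effect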
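Cell line TMD8 (human ABC DLBCL), stably expressing tet-inducible CBG68-IkBa fusion and CBR; IMDM/0.5% FBS; cpd up to 46 uM; dox induction, 4 h, 37C/5% CO2; dual luminescence; green/red ratio; MG132 control.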
Tb PFK KinaseGlo: orthogonal confirmation of T. brucei phosphofructokinase inhibitors; shares compounds with Tb PFK inh-1; Tb PFK enzyme, ATP depletion, Kinase-Glo Plus luminescence; Potency, µM (top dose mostly 57.5 µM), inactives show top-dose inhibition; hit rate 47% among 1,100; AID 504636; calls by dose curve; also: nearly all actives have a fitted effect of over 60% in size
Tb PFK inh-2: T. brucei PFK enzyme inhibition, hit validation; shares compounds with Tb PFK inh-1; purified T. brucei PFK, ADP-Glo luminescence, 45 min; Potency, µM (doses to about 57.5 µM), for the others: at the top dose activity change, negative = inhibition, most hits filed as inhibitors; hit rate 41% among 1,100;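 also: plate controls were full PFK enzyme control for no effect and no enzyme control for full effect; nearly all actives have a fitted effect of over 60% in size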
The depositor's hits bear a star; i = inactive; ? = inconclusive; / = not tested or not shown; [ ] = remark or other dose. Unless noted, calls follow the shape of the dose curve; as a rule, active = well fitted curve in the direction sought with a large enough effect; inconclusive = small, poorly fitted or top-dose-only effect, or another doubt; inactive = no such curve, though single readings can be large; an effect the other way counts as inactive or inconclusive. Potency is read from the fitted curve at half-maximal effect.

SMILES | Tb PGK inh | Tb PFK inh-1 | RGS4 inh | USP2a inh | BCR signal inh | Tb PFK KinaseGlo | Tb PFK inh-2
Cn1c(=O)n(C)c2cc(S(=O)(=O)Nc3ccccc3C(=O)O)ccc21 | 2% | -9% | -4% | 0% | 6% | / | /
CCOC(=O)c1c(-c2cccs2)csc1NC(=O)CC(C)C | -6% | -3% | -26% | 0% | 11% | / | /
O=[N+]([O-])c1ccc(CSc2nnc(Cc3ccccc3)o2)cc1 | i | -5% | -15%[56.9 µM] | 3% | ? | / | /
O=C1CCCCC1c1cccc2ccccc12 (stereo not drawn) | 0% | 3% | 16% | 2% | -4% | / | /
CCCCCC/C(C)=C1/SC(=S)NC1=O | -16% | -2% | -33% | 1% | ? | / | /
O=C(Cc1cccs1)Nc1ccc(S(=O)(=O)Nc2ncccn2)cc1 | ? | -7% | -49% | 4% | -2% | / | /
O=C1C(Cl)=C(N2CCCCC2)C(=O)N1c1ccccc1 | -5% | ? | -31% | -4% | 1% | -19% | 13%
Cc1cc(NS(=O)(=O)c2ccc(NC(=S)NCc3ccccc3)cc2)no1 | -4% | 19µM* | -6% | -1% | -3% | 24µM* | ?
O=C(COC(=O)c1ccc2ncsc2c1)NC(=O)C1CCCCC1 | / | / | -10% | / | / | / | /
O=c1[nH]c2ccsc2c(=O)n1-c1ccc(F)c(Cl)c1 | 4% | ? | 2% | -2% | 1% | -28% | 29%
O=C(NCc1ccc(Cl)c(Cl)c1)c1ccc2c(c1)OCO2 | i | 24µM* | 5% | -4% | -10% | 7.6µM* | 8.5µM*
O=C(NCc1ccc2c(c1)OCO2)c1ccc2c(c1)OCCO2 | 7% | -3% | 29%[11.4 µM] | 5% | ? | / | /
Cc1c(Br)c([N+](=O)[O-])nn1CC(=O)Nc1ccc(CC#N)cc1 | / | ? | / | 0% | ? | ? | ?
Cc1nn(-c2ccc(Cl)cc2)c(=O)c2ccccc12 | i | 14% | 2%[56.9 µM] | -5% | ? | / | /
Cc1nc2cc(NC(=O)COc3ccc(C#N)cc3)ccc2n1-c1ccccc1 | 6% | 21µM* | 8%[56.9 µM] | 7% | 2% | ? | ?
Clc1nssc1=Nc1nncs1 | -3% | 4.3µM* | -120% | -1% | ? | 12µM* | 9.5µM*
O=C(O)CCN1C(=O)c2ccc(NC(=O)CSc3ccc(Cl)cc3)cc2C1=O | -6% | ? | -4% | 3% | 2% | ? | ?
COc1cc2c(cc1OC)C(c1cc([N+](=O)[O-])ccc1O)NCC2 (stereo not drawn) | 13% | -7% | 1% | 2% | -17% | / | /
Cn1c(SCC(=O)O)nnc1-c1ccc(NC(=O)c2ccc(Cl)c(Cl)c2)cc1 | -8% | ? | -6% | 4% | -5% | 24µM* | ?
CCCCN1C(=O)c2[nH]nc(-c3ccccc3O)c2C1c1ccc(OCc2ccccc2)cc1 (stereo not drawn) | 0% | / | 14% | / | / | / | /
COc1ccc(-c2ccc(OC)c(C3C4C=CCCC4(C)C(=O)N3Cc3ccccc3)c2)cc1OC (stereo not drawn) | / | / | -12% | / | / | / | /
COc1cc(C=NNC(=O)c2ccc(NS(=O)(=O)c3cccs3)cc2)cc(Br)c1O | -4% | ? | -13% | 1% | ? | -25% | ?
O=C(Nc1ccccc1C(=O)OCc1cc(=O)n2ccsc2n1)c1cccc(F)c1 | -5% | / | 13% | / | / | / | /
CN(C)c1ccc(/C=N/NC(=O)c2ccnn2C)cc1 | 9% | ? | -2% | 1% | ? | -15% | -12%
